Sampled rows, rich in hits. Any-hit rate of the full collection: about 8.5%.
NPSR antag: qHTS Assay for Antagonists of the Neuropeptide S Receptor: cAMP Signal Transduction | Q6W5P4 | CHO-NPSR cells, cAMP TR-FRET, antagonist mode | Potency, µM (series often up to 38.3 µM), actives largely listed as inhibitors | actives 1% (n = 220,000) | AID 1461, 2008; note: nearly all actives have a fitted effect of over 50% in size
Target sequence (Q6W5P4 whole entry, looked up): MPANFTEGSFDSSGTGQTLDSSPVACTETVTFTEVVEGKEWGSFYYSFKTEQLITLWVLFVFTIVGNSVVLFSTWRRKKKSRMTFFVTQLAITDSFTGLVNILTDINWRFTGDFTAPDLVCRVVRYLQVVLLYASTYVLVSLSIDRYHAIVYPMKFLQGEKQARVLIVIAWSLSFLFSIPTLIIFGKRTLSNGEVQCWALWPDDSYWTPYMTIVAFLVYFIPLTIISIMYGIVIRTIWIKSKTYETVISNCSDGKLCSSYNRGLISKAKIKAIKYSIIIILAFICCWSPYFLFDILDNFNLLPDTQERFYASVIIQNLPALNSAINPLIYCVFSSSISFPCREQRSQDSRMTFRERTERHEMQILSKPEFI
ALDH1A1 inh: qHTS Assay for Inhibitors of Aldehyde Dehydrogenase 1 (ALDH1A1) | Purified ALDH1A1, NADH fluorescence, propionaldehyde substrate | Potency, µM (doses to about 75.3 µM), hits mostly inhibitors | actives 7.3% (n = 220,000) | AID 1030, 2008; active = well fitted inhibition curve with a large enough effect, not every such curve was filed as active; inconclusive = small, poorly fitted or top-dose-only effect, or another doubt; inactive = no such curve, though single readings can be large or run the other way
GoLoco inh red: qHTS Assay for Inhibitors of RGS12 GoLoco Motif Activity (Red Fluorophore) | actives 0.44% (n = 230,000) | Guanine nucleotide-binding protein G(i) subunit alpha-1 (Homo sapiens), P63096 | Gai1:RGS12 GoLoco peptide FP, rhodamine, 10 min | Potency, µM (highest dose often 61.6 µM), hits mostly inhibitors; active = well fitted inhibition curve with a large enough effect, not every such curve was filed as active; inactive = no such curve, though single readings can be large or run the other way; note: nearly all actives have a fitted effect of over 30% in size
Target sequence (P63096 whole entry, looked up): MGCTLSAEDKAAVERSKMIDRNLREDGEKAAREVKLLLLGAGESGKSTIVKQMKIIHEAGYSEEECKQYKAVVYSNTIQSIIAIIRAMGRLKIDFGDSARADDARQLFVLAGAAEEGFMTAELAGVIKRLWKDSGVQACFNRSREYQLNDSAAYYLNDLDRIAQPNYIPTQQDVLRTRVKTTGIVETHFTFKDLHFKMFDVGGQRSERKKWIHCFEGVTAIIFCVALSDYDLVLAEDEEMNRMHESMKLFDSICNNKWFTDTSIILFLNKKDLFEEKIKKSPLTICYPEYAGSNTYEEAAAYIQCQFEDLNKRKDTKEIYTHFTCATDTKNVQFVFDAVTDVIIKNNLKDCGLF
JMJD2E inh: qHTS Assay for Inhibitors of Human Jumonji Domain Containing 2E (JMJD2E); JMJD2E catalytic domain, FDH-coupled NADH fluorescence (FDH is formaldehyde dehydrogenase); Potency, µM (doses to about 57.1 µM), usual class: inhibitors; Lysine-specific demethylase 4E (Homo sapiens), B2RXH2; AID 2147, 2009; actives 1.6% (n = 230,000); active = well fitted inhibition curve with a large enough effect, not every such curve was filed as active; inconclusive = small, poorly fitted or top-dose-only effect, or another doubt; inactive = no such curve, though single readings can be large or run the other way; note: nearly all actives have a fitted effect of over 50% in size
Sfp PPTase inh: qHTS Assay for Inhibitors of Bacillus subtilis Sfp phosphopantetheinyl transferase (PPTase). actives 3.5% (n = 310,000). 4'-phosphopantetheinyl transferase ffp (Bacillus subtilis), Q9F4F7. Biochemical Sfp PPTase activity, qHTS. Potency, µM, hits mostly inhibitors;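 note: the enzyme is Sfp with the accession as filed and its product quenches rhodamine fluorescence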
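Reaction rates are the 30-min fluorescence difference (ex 525, em 598 nm) in wells containing 15 nM Sfp, 5 uM rhodamine-CoA and 12.5 uM BHQ-2-YbbR at pH 7.6 with 10 mM MgCl2.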
FBPA coupling cs: qHTS Assay for Inhibitors of Fructose-1,6-bisphosphate Aldolase from Giardia Lamblia: Coupling assay counterscreen | AID 2472, 2010 | actives 0.67% (n = 290,000) | activity change, negative = inhibition, % at 58.2 µM, hits read low | coupling enzyme system counterscreen, AmpLite Red fluorescence; in the data active = activity change below about -30%
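Final compound at 57.5 uM, incubated 10 min at RT with coupling enzyme reagent (glyceraldehyde-3-phosphate), then 20 min with substrate and AmpLite Red detection. Fluorescence read at 525/598 nm; tests interference with the coupling assay, not aldolase inhibition.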
A number is an active result; [ ] = remark or other dose. Unless noted, calls come from the whole dose curve; as a rule, active = well fitted curve in the direction sought with a large enough effect; inconclusive = small, poorly fitted or top-dose-only effect, or another doubt; inactive = no such curve, though single readings can be large; an effect the other way counts as inactive or inconclusive.

Results for Cc1cccc(C)c1NC(=S)NCCc1ccc(O)c(O)c1 ?
NPSR antag: inactive; ALDH1A1 inh: inconclusive; GoLoco inh red: inactive; JMJD2E inh: inactive; Sfp PPTase inh: 50µM; FBPA coupling cs: inactive

Results for O=C(O)C1OC(Oc2c(-c3ccc(O)c(O)c3)oc3cc(O)cc(O)c3c2=O)C(O)C(O)C1O (stereo not given) ?
NPSR antag: inactive; ALDH1A1 inh: inconclusive; GoLoco inh red: inactive; JMJD2E inh: 4.47µM; Sfp PPTase inh: inactive; FBPA coupling cs: inactive

How did CN1CCN(C2=NC(=O)/C(=C/c3ccccc3OS(=O)(=O)c3ccccc3)S2)CC1 do in these assays?
NPSR antag: inactive; GoLoco inh red: inactive; JMJD2E inh: inactive; Sfp PPTase inh: 20µM; FBPA coupling cs: inactive

How did CC[N+](CC)(CC)CCOc1ccc(/C=C\c2ccccc2)cc1 do in these assays?
ALDH1A1 inh: inconclusive; GoLoco inh red: inactive; JMJD2E inh: 25µM; Sfp PPTase inh: inconclusive; FBPA coupling cs: inactive

Results for CCN(CC)c1ccc(NC(=O)c2ccccc2Br)cc1S(=O)(=O)Nc1ccccc1OC ?
NPSR antag: inactive; ALDH1A1 inh: 1.58µM; GoLoco inh red: inactive; JMJD2E inh: inactive; Sfp PPTase inh: 3.16µM; FBPA coupling cs: inactive

What do the screens show for `Cc1cc(=O)[nH]c2nnc(-c3ccc(Cl)cc3)n12`?
Sfp PPTase inh: inactive; FBPA coupling cs: inactive

How did CCN(CC)S(=O)(=O)c1cccc(C(=O)N[C@H](C(=O)NCc2ccc(Cl)cc2)C(C)C)c1 do in these assays?
NPSR antag: inactive; ALDH1A1 inh: inactive; GoLoco inh red: inactive; JMJD2E inh: inactive; Sfp PPTase inh: inactive; FBPA coupling cs: inactive

What do the screens show for `O=C(NC(Cc1ccccc1)C(=O)O)/C(=C/c1ccc([N+](=O)[O-])cc1)NC(=O)c1ccc(Br)o1` (stereo not given)?
Sfp PPTase inh: inactive; FBPA coupling cs: inactive

How did Cc1cccc(NC(=O)CSc2nc(N)cc(N)n2)c1 do in these assays?
NPSR antag: inactive; ALDH1A1 inh: inactive; GoLoco inh red: inactive; JMJD2E inh: inactive; Sfp PPTase inh: inactive; FBPA coupling cs: inactive

How did CC(C)(C)n1nnnc1CN1C2CCC1CC(NC(=O)Nc1ccccc1)C2 (stereo not given) do in these assays?
NPSR antag: inactive; ALDH1A1 inh: inconclusive; GoLoco inh red: inactive; JMJD2E inh: inactive; Sfp PPTase inh: inactive; FBPA coupling cs: inactive

What do the screens show for `CC1(CCc2ccccc2)NC(=O)N(CC(=O)N2CC(=O)Nc3ccccc32)C1=O` (stereo not given)?
NPSR antag: inactive; ALDH1A1 inh: inconclusive; GoLoco inh red: inactive; JMJD2E inh: inactive; Sfp PPTase inh: inconclusive; FBPA coupling cs: inactive

How did COc1ccc(C(CNc2nc(-c3cccnc3)nc3ccccc23)N(C)C)cc1 (stereo not given) do in these assays?
Sfp PPTase inh: inactive; FBPA coupling cs: inactive

How did CC(C)CC(=O)NC(=S)Nc1ccc(S(=O)(=O)NC(C)(C)C)cc1 do in these assays?
NPSR antag: inactive; ALDH1A1 inh: inconclusive; GoLoco inh red: inactive; JMJD2E inh: inactive; Sfp PPTase inh: inactive; FBPA coupling cs: inactive

How did Nc1nnc(CC(=O)N/N=C/c2cc([N+](=O)[O-])cc(Br)c2O)s1 do in these assays?
NPSR antag: inactive; ALDH1A1 inh: inconclusive; GoLoco inh red: inactive; JMJD2E inh: 11µM; Sfp PPTase inh: inactive; FBPA coupling cs: inactive

What do the screens show for `Cc1cc(C(=O)N/N=C/c2cc(Cl)cc([N+](=O)[O-])c2O)c2ccccc2n1`?
NPSR antag: inactive; ALDH1A1 inh: inactive; GoLoco inh red: inactive; JMJD2E inh: 5.6µM; Sfp PPTase inh: inactive; FBPA coupling cs: inactive

What do the screens show for `CC1Cc2nc(SCC(=O)NC3CCCCC3)n(C)c(=O)c2S1` (stereo not given)?
NPSR antag: inactive; ALDH1A1 inh: inactive; GoLoco inh red: inactive; JMJD2E inh: inconclusive; Sfp PPTase inh: 20µM; FBPA coupling cs: inactive

What do the screens show for `CSC1=C(C#N)C(c2ccccc2C)C(C#N)=C(N)N1` (stereo not given)?
NPSR antag: inactive; ALDH1A1 inh: 22µM; GoLoco inh red: inactive; JMJD2E inh: inconclusive; Sfp PPTase inh: inactive; FBPA coupling cs: inactive

How did COc1cc(OC)nc(Oc2ccc(N)c(C)c2)n1 do in these assays?
Sfp PPTase inh: inactive; FBPA coupling cs: inactive

Results for C=CCn1c(CNC(=O)c2ccccc2F)nnc1SCC(=O)N1CCOCC1 ?
Sfp PPTase inh: inactive; FBPA coupling cs: inactive

How did CCN(CC)N=Nc1ccc(S(=O)(=O)Nc2nc(C)cc(C)n2)cc1 do in these assays?
Sfp PPTase inh: inactive; FBPA coupling cs: inactive

How did N#CC1=C2SCN(Cc3ccco3)CN2C(=O)CC1c1cccc2ccccc12 (stereo not given) do in these assays?
NPSR antag: inactive[7.67 µM]; ALDH1A1 inh: inconclusive; GoLoco inh red: inactive; JMJD2E inh: inconclusive; Sfp PPTase inh: 1.4µM; FBPA coupling cs: inactive

How did CCOC(=O)c1sc(N)c(C(=O)Nc2ccc(C)cc2C)c1C do in these assays?
ALDH1A1 inh: 10µM

Results for Cc1cc(C)c(N(CC(=O)NCc2ccccc2)C(=O)c2csnn2)c(C)c1 ?
Sfp PPTase inh: inactive; FBPA coupling cs: inactive

Results for Cc1ccccc1C1CC(=O)Oc2cc(C)c(Br)c(C)c21 (stereo not given) ?
ALDH1A1 inh: inactive; GoLoco inh red: inactive; Sfp PPTase inh: inactive; FBPA coupling cs: inactive

What do the screens show for `O=C(CN(c1ccc(Cl)cc1)S(=O)(=O)c1ccc(Cl)c([N+](=O)[O-])c1)NCCc1ccc(F)cc1`?
NPSR antag: inactive; ALDH1A1 inh: inactive; GoLoco inh red: inactive; JMJD2E inh: inactive; Sfp PPTase inh: inactive; FBPA coupling cs: inactive

How did Nc1nonc1NC(=O)NN=C1CCCCC1 do in these assays?
NPSR antag: inactive; ALDH1A1 inh: inactive; GoLoco inh red: inactive; JMJD2E inh: inactive; Sfp PPTase inh: 35µM; FBPA coupling cs: inactive

How did Cc1cc(-n2c(C)cc(C(=O)COc3ccc4ccc(=O)oc4c3)c2C)no1 do in these assays?
NPSR antag: inactive; ALDH1A1 inh: inconclusive; GoLoco inh red: inactive; JMJD2E inh: inconclusive; Sfp PPTase inh: inactive; FBPA coupling cs: inactive

How did O=C(Nc1ccccc1)c1ccc(N2CCN(c3ccccn3)CC2)c(S(=O)(=O)N2CCOCC2)c1 do in these assays?
NPSR antag: inactive; ALDH1A1 inh: 28µM; GoLoco inh red: inactive; JMJD2E inh: inconclusive; Sfp PPTase inh: inactive; FBPA coupling cs: inactive

Results for CC(C)(C)CN1CCNC(=O)C1CC(=O)N1CCN(c2ccccc2)CC1 (stereo not given) ?
NPSR antag: inactive; GoLoco inh red: inactive; JMJD2E inh: inconclusive; Sfp PPTase inh: inactive; FBPA coupling cs: -38

Results for CC(C(=O)c1ccc(Br)cc1)[n+]1cccc2ccccc21 (stereo not given) ?
Sfp PPTase inh: inactive; FBPA coupling cs: inactive

How did CC(C)(C)c1ccc(C(=O)C=[N+]=[N-])cc1 do in these assays?
NPSR antag: inactive; ALDH1A1 inh: 6.31µM; GoLoco inh red: inactive; JMJD2E inh: inactive; Sfp PPTase inh: inactive; FBPA coupling cs: inactive

Source: PubChem (National Center for Advancing Translational Sciences (NCATS))
